Results on seven compounds are retold here after PubChem BioAssay (NCI).

About 83,000 compounds went through this panel and 20% of them were active in at least one assay; those are over-represented in the sample as a whole.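 Activity criterion: percent growth below 10, measured after cells in 96-well plates were exposed to a single compound concentration for 48 hours.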 Unmarked numbers belong to inactive results. Active and inactive are the calls of the source.

Assay in all cases: NCI-60 one-dose screen, 48 h (100 = growth as untreated, 0 = no growth, -100 = all killed)
One experiment deals with NCI-H226 lung. As to conditions: 10 µM.
The subject of another experiment is HOP-62 NSCLC. To be noted: 10 µM.
The subject of a further experiment is NCI-H460 lung. To be noted: 10 µM.
A further experiment deals with A549/ATCC NSCLC. To be noted: 10 µM.
The next experiment concerns COLO 205 colon. To be noted: 10 µM.
A further experiment has as its system DU-145 prostate. As to conditions: 10 µM.
The test system of the next experiment is K-562 leukemia. As to conditions: 10 µM.
Another experiment deals with SF-539 CNS. As to conditions: 10 µM.
The test system of a further experiment is M14 melanoma. As to conditions: 10 µM.
The test system of another experiment is HCT-15 colon. To be noted: 10 µM.
Another experiment has as its system HT29 colon. As to conditions: 10 µM.
The subject of the next experiment is SNB-75 CNS. To be noted: 10 µM.
The next experiment deals with SNB-19 CNS. As to conditions: 10 µM.
In the next experiment the test system is U251 CNS. To be noted: 10 µM.
Another experiment deals with PC-3 prostate. As to conditions: 10 µM.
For the next experiment, the system named is LOX IMVI melanoma. As to conditions: 10 µM.
In the next experiment the test system is MOLT-4 leukemia. As to conditions: 10 µM.
The next experiment relates to RPMI-8226 leukemia. To be noted: 10 µM.
In the next experiment the test system is SK-OV-3 ovarian. To be noted: 10 µM.
The test system of the next experiment is MDA-MB-468 breast. As to conditions: 10 µM unless noted.

`Nc1nnc(-c2c[nH]c3ncc(Br)cc23)c(-c2c[nH]c3ccc(Br)cc23)n1`: the growth in the experiment on NCI-H226 lung was 35.8%; in the experiment with HOP-62 NSCLC, 44.5%; in the experiment with NCI-H460 lung, 26.5%; in the experiment with A549/ATCC NSCLC, 48.7%; in the experiment with COLO 205 colon, 0.336% (active); with DU-145 prostate, 32.5%. Moreover, the growth in the experiment on K-562 leukemia is 15.2%; with SF-539 CNS, 19.9%; with M14 melanoma, 34.5%; in the experiment on HCT-15 colon it was 31.7%; in the experiment on HT29 colon, 30.9%; in the experiment on SNB-75 CNS it was 43.4%. Moreover, the growth with SNB-19 CNS is 46.7%; in the experiment with U251 CNS, 38.3%; in the experiment with PC-3 prostate it was 26.6%; with LOX IMVI melanoma, 37.6%; in the experiment on MOLT-4 leukemia, 5.25% (active); in the experiment on RPMI-8226 leukemia, 10.9%. Besides, the growth in the experiment with SK-OV-3 ovarian was 66.6%; in the experiment with MDA-MB-468 breast, 8.52% (active).

For `Fc1ccc(-c2csc(Nc3cccc(Nc4nc(-c5ccc(F)cc5)cs4)c3)n2)cc1`, the growth with NCI-H226 lung was 51.5%; with HOP-62 NSCLC it was 72.7%; in the experiment with NCI-H460 lung it was 40.4%; with A549/ATCC NSCLC, 62.8%; in the experiment on COLO 205 colon it was 75.7%; in the experiment with DU-145 prostate it was 67.7%. Moreover, the growth in the experiment on K-562 leukemia was 36%; with SF-539 CNS, 70.9%; with M14 melanoma, 66.8%; in the experiment with HCT-15 colon, 52.5%; in the experiment with HT29 colon, 62.3%; with SNB-75 CNS, 95.2%. Besides, the growth in the experiment with SNB-19 CNS was 70.2%; with U251 CNS, 62.7%; in the experiment with PC-3 prostate, 35.2%; in the experiment with LOX IMVI melanoma, 39.3%; with MOLT-4 leukemia, 46.4%; with RPMI-8226 leukemia, 49.5%. Further, the growth was 86.8% in the experiment on SK-OV-3 ovarian and 38.6% in the experiment with MDA-MB-468 breast.

`O=C(c1ccc(Cl)cc1)C(c1c[nH]c2ccccc12)c1c[nH]c2ccccc12`: the growth was -50.8% (active) in the experiment with NCI-H226 lung; 16% in the experiment with HOP-62 NSCLC; -53.5% (active) with NCI-H460 lung; 4.91% (active) with A549/ATCC NSCLC; -87.9% (active) in the experiment with COLO 205 colon; -91.7% (active) in the experiment with DU-145 prostate. Also, the growth in the experiment with K-562 leukemia was 0.546% (active); in the experiment on SF-539 CNS, -94.2% (active); with M14 melanoma, -71% (active); in the experiment on HCT-15 colon, -63.9% (active); with HT29 colon, -71.1% (active); in the experiment on SNB-75 CNS it was 31.9%. For the same compound, the growth in the experiment on SNB-19 CNS is 22.4%; with U251 CNS, -89.1% (active); in the experiment with PC-3 prostate, -33.2% (active); in the experiment with LOX IMVI melanoma, -85.1% (active); in the experiment with MOLT-4 leukemia, -1.68% (active); with RPMI-8226 leukemia, -27.9% (active). The values for the growth in the experiment on SK-OV-3 ovarian and in the experiment on MDA-MB-468 breast were 57.2% and -71.1% (active), respectively.

Consider `CC1[C@H]2[C@H](C[C@H]3[C@@H]4CC=C5c6sc(Nc7cccc(Cl)n7)nc6CC[C@]5(C)[C@H]4CC[C@@]32C)O[C@]12CC[C@@H](C)CO2` (stereo not given in full), for which the growth was 81.5% in the experiment on NCI-H226 lung; 116% with HOP-62 NSCLC; 85.7% in the experiment with NCI-H460 lung; 96.1% in the experiment with A549/ATCC NSCLC; 70.2% in the experiment on COLO 205 colon; 99.1% in the experiment on DU-145 prostate. The growth in the experiment with K-562 leukemia is 54.5%; with SF-539 CNS, 110%; with M14 melanoma, 77.4%; with HCT-15 colon, 73.9%; with HT29 colon, 100%; in the experiment with SNB-75 CNS, 127%. Further, the growth was 96.6% with SNB-19 CNS; 92.2% with U251 CNS; 48% in the experiment with PC-3 prostate; 79.6% in the experiment with LOX IMVI melanoma; 79.8% in the experiment with MOLT-4 leukemia; 56.5% in the experiment on RPMI-8226 leukemia. Further, the growth was 108% with SK-OV-3 ovarian and 93.6% in the experiment with MDA-MB-468 breast.

Regarding `O=C(CSc1nc2ccccc2c(=O)n1-c1ccc(Cl)cc1)Nc1ccc(-c2nc3ccc([N+](=O)[O-])cc3[nH]2)cc1`, the growth in the experiment on NCI-H226 lung was 0.985% (active); in the experiment on HOP-62 NSCLC, 0.0608% (active); with NCI-H460 lung it was 21.1%; with A549/ATCC NSCLC, 50.2%; with COLO 205 colon, 11%; in the experiment on DU-145 prostate, 44.2%. The growth was 28.9% with K-562 leukemia; 28.6% in the experiment on SF-539 CNS; 32.4% with M14 melanoma; 56.3% with HCT-15 colon; 36.4% in the experiment with HT29 colon; 34.4% with SNB-75 CNS. Further, the growth in the experiment on SNB-19 CNS is 48.7%; with U251 CNS, 20.6%; in the experiment on PC-3 prostate it was -14.9% (active); in the experiment with LOX IMVI melanoma it was -30% (active); with MOLT-4 leukemia, 39.5%; in the experiment on RPMI-8226 leukemia it was 53%. The growth in the experiment on SK-OV-3 ovarian was 40.2%; in the experiment with MDA-MB-468 breast, -35.6% (active).

`O=C(Nc1ccc(OCc2ccc(F)cc2)cc1)Nc1ccc(Cl)c(C(F)(F)F)c1`: the growth with NCI-H226 lung is 15%; in the experiment on HOP-62 NSCLC, 11.4%; with NCI-H460 lung, 6.77% (active); with A549/ATCC NSCLC it was 16.4%; in the experiment on COLO 205 colon, -79.2% (active); with DU-145 prostate, 31.6%. Besides, the growth was 9.32% (active) with K-562 leukemia; 8.73% (active) in the experiment with SF-539 CNS; 9.01% (active) with M14 melanoma; 7.42% (active) in the experiment with HCT-15 colon; 11.9% in the experiment with HT29 colon; 21% in the experiment on SNB-75 CNS. Moreover, the growth in the experiment with SNB-19 CNS was 18.3%; in the experiment with U251 CNS it was 10.3%; with PC-3 prostate, -1.21% (active); in the experiment with LOX IMVI melanoma, -47.4% (active); with MOLT-4 leukemia, 6.64% (active); in the experiment with RPMI-8226 leukemia it was -1.27% (active). Moreover, the figures for the growth in the experiment on SK-OV-3 ovarian and with MDA-MB-468 breast were -26.5% (active) and -8.31% (active), respectively.

With `CCOC(=O)c1ccc(NC(=O)CSC(CC(=O)c2sc(Nc3ccccn3)nc2C)c2ccccc2F)cc1` (stereo not given), the growth in the experiment with NCI-H226 lung is 4.65% (active); with HOP-62 NSCLC, 3.54% (active); in the experiment with NCI-H460 lung it was -40.7% (active); in the experiment on A549/ATCC NSCLC, 1.12% (active); in the experiment on COLO 205 colon it was -34.1% (active); in the experiment with DU-145 prostate, 1.39% (active). Besides, the growth is 5.79% (active) with K-562 leukemia; -27.3% (active) in the experiment with SF-539 CNS; 0.872% (active) in the experiment on M14 melanoma; -42% (active) in the experiment with HCT-15 colon; -28.3% (active) with HT29 colon; -3.07% (active) with SNB-75 CNS. In addition, the growth with SNB-19 CNS was 21.1%; with U251 CNS, -70.4% (active); in the experiment on PC-3 prostate, 0.809% (active); with LOX IMVI melanoma, -76.8% (active); in the experiment on MOLT-4 leukemia, 11.5%; in the experiment on RPMI-8226 leukemia, -14.2% (active). The growth with SK-OV-3 ovarian was 5.92% (active); with MDA-MB-468 breast, 3.8% (active).
